Experimental data: PubChem BioAssay AID651812 (National Center for Advancing Translational Sciences (NCATS), 2012)
Hit rate of the full screen: of about 2,100 compounds, about 650 (31%) were called active. Not shown: some 16% with an inconclusive outcome. Calls follow the shape of the dose curve; as a rule, active = well fitted inhibition curve with a large enough effect; inconclusive = small, poorly fitted or top-dose-only effect; inactive = flat fitted curve, though single readings scatter. This is one part of the list.

Assay: qHTS for inhibitors of Vif-A3G interactions: Cherry picks; also: nearly all actives have a fitted effect of over 80% in size; as to activity, negative = fluorescence increase: % of control where 0% means no effect
Conditions: HeLa A3G-eYFP + Vif (tagged APOBEC3G with the HIV-1 protein that degrades it), 24 h; Potency: eYFP fluorescence increase; series mostly up to 36.9 µM; activity, negative = fluorescence increase: at the top concentration
Method in brief: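 HeLa cells stably expressing A3G-eYFP and Vif, cultured overnight then exposed to compounds at several concentrations for 24 hours at 37 C, 5% CO2; cellular yellow fluorescence (488 nm ex, 500-530 nm em) imaged on Acumen, MG132 positive control.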
Potency is read from the fitted curve at half-maximal effect.

activity, negative = fluorescence increase, inactive:
COc1ccc(-c2cc3ccccc3oc2=O)cc1NC(=S)NC(=O)c1ccc2c(c1)OCCO2 -29.6% [at 46.1 µM]
C=CCNc1nc(-c2ccccc2)c(C(=O)OCC)cc1C#N -3.17%
CN(NC(=O)c1ccccc1)c1nc2ccccc2nc1C(F)(F)F -6.08%
COc1ccc2cc(C(=O)C3CCCN(Cc4ccccn4)C3)ccc2c1 (centres undefined) 13.5% [at 46.1 µM]
CCCC(=O)Nc1nc2ccc(NC(=O)c3ccccc3F)cc2s1 -0.963%
CCOC(=O)c1[nH]c(C)c(C(=O)Nc2cc(OC)ccc2OC)c1C -9.64%
COc1ccc2nc(NC(=S)NC(=O)c3ccco3)sc2c1 -2.19% [at 46.1 µM]
CC(=O)Nc1cc(-c2ccccc2CN(C)C)cn2c(-c3ccc(C(C)=O)cc3)cnc12 -11.7%
CCCCn1c(N)c(N(CCC(C)C)C(=O)c2ccc([N+](=O)[O-])o2)c(=O)[nH]c1=O 1.21% [at 46.1 µM]
Cc1cc(C)n(-c2nnc3n2N=C(c2c[nH]c4ccccc24)CS3)n1 -5.16%
CN(C)C(=O)c1cccc(-c2cnc3c(NC=O)cc(-c4ccccc4F)cn23)c1 -11.7%
Cc1[nH][nH]c(=O)c1C(c1c(C)[nH][nH]c1=O)c1cn(Cc2ccccc2Cl)c2ccccc12 -10.2%
CCC(C)Sc1cccc(-c2nc3cc(C)ccn3c2NC2CCCCC2)c1 (centres undefined) 10.8% [at 46.1 µM]
Nc1cccc(CCc2nc3cc4ccccc4cc3[nH]2)c1 -1.81%
CCC(C)[C@H](NC(=O)N1CC(=O)Nc2ccccc21)C(=O)Nc1ccccc1C (some centres undefined) 2.3%
COc1cc(C2Oc3ccccc3C=C2[N+](=O)[O-])cc(OC)c1OC (centres undefined) 0.838%
COC(=O)C1=C(C)N(Cc2ccco2)C(=O)/C1=C\c1ccc([N+](=O)[O-])cc1 -5.03% [at 46.1 µM]
CCc1nnc(NC(=O)CSc2nnc(-c3ccccc3O)n2-c2ccc(C)cc2C)s1 -6.03%
Cc1noc(C)c1COc1cccc(C(=O)OCC(=O)N2CC(=O)Nc3ccccc32)c1 -5.26%
Cc1oc(C)c2c(=O)ccc3c(c12)OC(N)=C(C#N)C3c1ccc(F)cc1 (centres undefined) -17.8% [at 46.1 µM]
Cc1ccc2c(c1)Oc1ccc(NC(=O)CCl)cc1C(=O)N2 1.67%
O=C(Nc1cc(Cl)cc2c1-c1ccc(Cl)cc1C2O)C(Cl)Cl (centres undefined) 1.22%
CCN(CC)c1nc2cc(OC)ccc2cc1C#N 6.08% [at 46.1 µM]
COc1ccc(NC(=O)c2cc(-c3ccccc3OC)on2)cc1 0.515%
COc1ccccc1/C=N/NC(=O)c1cc2c(OC)c(OC)ccc2[nH]1 -4.72%
CCC1=Nc2cc(C(=O)NCc3cccnc3)ccc2Sc2ccc(C)cc21 -8.44%
Cc1ccc(NC(=O)c2ccc([N+](=O)[O-])s2)cc1S(=O)(=O)N1CCOCC1 3.79%
CC(=O)Nc1ccc(S(=O)(=O)Nc2nc3ccccc3nc2Nc2ccc(N)cc2)cc1 -7.33% [at 46.1 µM]
Cc1ccc(NC(=S)Nc2ccccn2)c(C)c1 7.06% [at 46.1 µM]
O=C(CN1c2ccccc2Sc2ccccc21)NNC(=O)Nc1cccc(Cl)c1 -2.17%
Cc1ccnc(NC(=S)NC(=O)/C=C/c2ccco2)c1 -1.03%
COc1ccc(COc2cc(-c3cccc(OC)c3)nc3ccc(NC(=O)c4ccc(OC)cc4)cc23)cc1 -7.32%
COc1ccccc1N1CCN(c2ncnc3c2oc2ccccc23)CC1 1.39%
Cc1cccc(C(=O)NC(=S)N2CCc3ccccc3C2)c1 13.5% [at 46.1 µM]
CCN(CC(=O)NCc1ccc(F)cc1)C(=O)/C=C/c1ccc(OC)c(S(=O)(=O)NC(C)C)c1 -20.2%
O=C(CSc1ccccc1)Nc1nc2ccccc2[nH]1 -8.99%
CC1(C)COC(Cn2c3ccccc3c3ccccc32)O1 (centres undefined) -5.66%
Cc1ccc(CNC(=O)Cc2ccc(-n3cccc3)cc2)cc1 -0.685%
COc1ccc(S(=O)(=O)N2CCCOC2CNC(=O)C(=O)NCCc2ccco2)cc1C (centres undefined) 0.138%
CCOc1cc(C)nc(NCc2ccccc2)n1 -13.7%
COc1ccc2c(c1)/C(=C/c1cc(OC)c(OC)c(OC)c1)C(=O)N2 -0.665%
C/C(CCc1ccc2c(c1)OCO2)=N\NC(=S)NC(C)C -17.7% [at 46.1 µM]
COc1ccc(C(=O)Nc2cccc(/C=C/c3nc4ccccc4c(=O)[nH]3)c2)cc1 -4.28%
COc1ccc(NC(=S)Nc2ncccc2C)c(OC)c1 0.453%
COc1cc(OC)cc(C(=O)N/N=C/c2ccc(OC)c(COc3ccc4ccccc4c3)c2)c1 0.593%
O=S(=O)(Nc1nc2ccccc2nc1N1CCc2ccccc2C1)c1ccc(Br)cc1 -16.9% [at 46.1 µM]
c1ccc(Nc2nc(-c3ccccn3)cs2)cc1 -20.4% [at 46.1 µM]
Cc1cc(NC(=O)NC(=O)c2ccccc2NC(=O)C(C)N)ccc1Oc1ncc(Br)cn1 (centres undefined) -14.1%
CCOC(=O)CSc1nc2c(c(=O)[nH]1)C(C)(CC)Cc1ccccc1-2 (centres undefined) 6.71% [at 46.1 µM]
N#Cc1ccc(-c2cccs2)nc1SCc1c(F)cccc1Cl -17.2% [at 46.1 µM]
c1ccc(N=Nc2ccc3cccccc2-3)cc1 -12.8%
COc1ccc(NC(=O)C2Cc3c(-c4ccc(NC(C)=O)cc4)ccnc3O2)cn1 (centres undefined) -12.1%
CCC(=O)Nc1nc2ccc(NC(=O)c3cc(OC)c(OC)c(OC)c3)cc2s1 0.0932%
COc1ccc(CNCC(=O)Nc2ccccc2-n2cccc2)cc1 -5.31%
COc1ccc(N(C)S(=O)(=O)c2cccc3cccnc23)c(OC)c1 2.33%
COc1ccccc1NC1=NC(c2ccc(Cl)cc2)N=C(N)N1 (centres undefined) -5.12%
COc1ccc(C2C(C#N)=C(N)Oc3c2ccc2cccnc32)cc1OC (centres undefined) -2.64%
Cc1ccc(NC(=O)CSc2n[nH]c(-c3ccccn3)n2)cc1 1.26% [at 46.1 µM]
COc1c(-c2ccc(O)c(O)c2)oc2cc(O)cc(O)c2c1=O -10.1%
COC(=O)c1c(-c2ccccc2Cl)noc1/C=C/N(C)C 0.705%
COCCCNc1nc2ccccc2nc1NS(=O)(=O)c1ccccc1 10.7% [at 46.1 µM]
COc1ccc(C)cc1Nc1c2c(nc3ccccc13)CCC2 -6.22%
Cc1[nH]c2ccccc2c1/C=C/c1ccnc2ccccc12 -21.3% [at 46.1 µM]
COc1cc(C(=O)OCC(=O)Nc2ccc(N3CCOCC3)cc2)ccc1OCC(C)C 0.73%
CCOC(=O)c1ccc(NC(=S)NC(=O)C2CCCC2)cc1 13.5% [at 46.1 µM]
O=C(Nc1nc(NC(=O)c2ccco2)n(-c2ccccc2)n1)c1ccccc1 -8.62%
Cc1c(C(=O)Nc2cnccn2)oc2ccccc12 -1.49%
Cc1cccc(Cn2c(=O)n(CCCC(=O)NCc3ccco3)c(=O)c3ccccc32)c1 -0.125%
Cc1ccc2c(CC(=O)NCc3ccco3)coc2c1C -4.36%

Potency, active:
COc1cc(/C=C(\C#N)c2nc3ccc(C)cc3[nH]2)ccc1OC(C)C 20.6 µM
CCNc1ccc(Br)cc(C(=O)/C=C/c2ccc3c(c2)OCO3)c1=O 18.4 µM
COc1ccc(NC(=O)c2sc3nc(C(F)(F)F)cc(C)c3c2N)cc1OC 23.1 µM
CC[n+]1ccccc1/C=C1\Sc2ccc(C)cc2N1C 20.6 µM
CCCN1C(=O)/C(=C/C=C2\N(CC)c3ccccc3C2(C)C)SC1=S 3.96 µM
O=C(CSc1nc2ccc(Nc3nc(N4CCOCC4)nc(N4CCOCC4)n3)cc2s1)Nc1ccccc1F 5.8 µM
CCC(C)n1c(NC(=O)c2ccccc2)c(C#N)c2nc3ccccc3nc21 (centres undefined) 18.4 µM
Nc1c(C(=O)C2CC2)sc2nc(-c3cccs3)cc(C(F)(F)F)c12 2.31 µM
CC(O)CN(CC(C)O)c1ccc2c(c1)Cc1cc([N+](=O)[O-])ccc1-2 (centres undefined) 3.26 µM
CN(C)c1ccc2ccc3cccc4ccc1c2c34 14.6 µM
CCN1/C(=C/C=C2/SC(=Nc3cccc4ncccc34)N(C)C2=O)Sc2ccccc21 16.4 µM
CC[n+]1ccc(/C=C2\Sc3ccccc3N2CCCS(=O)(=O)[O-])c2ccccc21 20.6 µM
Nc1c(C(=O)Nc2ccc(F)cc2)sc2nc(-c3cccs3)cc(C(F)(F)F)c12 1.84 µM
CCN(CC)c1ccc(/C=C/c2ccncc2)cc1 16.4 µM
CCOC(=O)c1cc2n(c1/N=C/N(C)C)-c1ccccc1C2=O 20.6 µM
COc1ccc(NC(=O)c2sc3nc4c(cc3c2N)CN(Cc2ccccc2)CC4)c(OC)c1 18.4 µM
O=C1c2ccccc2C(=O)c2cc(N3CCCCC3)ccc21 7.9 µM
Cc1cccc2cc3c(N)c(C(=O)N4CCc5ccccc54)sc3nc12 8.2 µM
Cc1ccc(S(=O)c2ccc([N+](=O)[O-])c3nonc23)cc1 (centres undefined) 20.6 µM
COc1ccc(NC(=O)c2sc3nc(-c4cccnc4)ccc3c2N)cc1OC 3.66 µM
O=C(Cc1ccccc1)N/N=C/c1ccc(-c2ccc([N+](=O)[O-])cc2)o1 17.7 µM
CCCNc1c(F)c(F)c2c(C)c3ccccc3nc2c1F 17.7 µM
O=C(N=c1ccn(-c2nc3ccccc3nc2NS(=O)(=O)c2ccc(Cl)cc2)cc1)c1cccs1 16.4 µM
Nc1c(C(=O)c2ccccc2)sc2nsc(SCCN3CCOCC3)c12 16.4 µM
CCOC(=O)C1=C(Cc2ccc(F)cc2)C(=O)c2ccccc2C1=O 20.6 µM
CCCCN1C(=O)/C(=C2/Sc3ccccc3N2C)S/C1=N\c1ncn[nH]1 18.4 µM
Nc1nonc1-c1nc2ccccc2n1CC(=O)Nc1cccc(C(F)(F)F)c1 25.9 µM
COc1cc(N2CCCC2)c(OC)cc1/C=C(/C#N)c1ccc(F)cc1 18.4 µM
C(=C\c1c[nH]c2ccccc12)/c1ccc2ccccc2n1 18.4 µM
CCC(=O)Nc1ccccc1-c1nc2ccccc2n(C(C)C(=O)Nc2ccc(OC)cc2)c1=O (centres undefined) 18.4 µM
O=C(Nc1ccc([N+](=O)[O-])cc1)C(Cc1ccccc1)N1C(=O)c2cccc3cccc(c23)C1=O (centres undefined) 14 µM
O=[N+]([O-])c1ccc(N2CCN(Cc3ccccc3)CC2)c2c1no[n+]2[O-] 15.8 µM
Nc1c(C(=O)Nc2ccc(S(=O)(=O)N3CCCC3)cc2)sc2nc3cc4c(cc3cc12)CCC4 8.2 µM
COC(=O)C1C2CC3c4[nH]c5cc(OC)ccc5c4CCN3CC2CC(OC(=O)CC(C)=O)C1OC (centres undefined) 18.4 µM
CC1(C)CC(=O)C(C=Nc2cc(C(=O)c3ccccc3)ccc2N)=C(O)C1 20.6 µM
